PubChem BioAssay AID743318 (Broad Institute, 2014)
Results with a measured potency or affinity are listed apart. A number with no mark means an inactive call. Activity calls are given as the source filed them.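 Rule for the calls: active = cytotoxic signal drop whose half-maximal concentration is at most twice the top valid dose; inconclusive = flat drop between 30% and 70%, or poor fit; inactive = the rest.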

Experiment: A549 cell cytotoxicity, dose response, cytotoxicity control, plate reader, dry powder, set 7 (AID 743318)
Conditions: A549 viability, CellTiter-Glo ATP luminescence, 72 h; series mostly up to 26 µM; activity change, negative = cytotoxic: at the top concentration

Compound | activity change, negative = cytotoxic | outcome
S=c1[nH]c2ccccc2n1CCOc1ccccc1 | -16.9% | –
Cc1cccc(OCCn2c(=S)[nH]c3cc(F)ccc32)c1 | – | inactive
COCc1nc2ccccc2n1CCOc1ccc(C(C)(C)C)cc1 | 16.1% | –
S=c1[nH]c2cc(Cl)ccc2n1CCOc1ccccc1 | -5.83% | –
Cc1ccc(OCCn2cnc3ccccc32)cc1 | 31.7% | –
Cc1ccc(C(C)C)c(OCCn2c(=S)[nH]c3cccc(Cl)c32)c1 | -5.23% | –
Cc1ccc(OCCn2c(=S)[nH]c3ccccc32)cc1 | 9.56% | –
Cc1ccc(C(C)C)c(OCCn2c(=S)[nH]c3ccccc32)c1 | – | inactive
CC(C)(C)c1ccccc1OCCn1c(=S)[nH]c2ccccc21 | -20.2% | –
O=c1[nH]c2ccccc2n1CCOc1ccccc1 | 22.5% | –
Cc1ccc(C(C)C)c(OCCn2c(=S)[nH]c3cccc(C)c32)c1 | -17.9% | –
CCOc1ccc(OCCn2c(=S)[nH]c3ccccc32)cc1 | 1.48% | –
COc1cccc(OCCn2c(=S)[nH]c3ccccc32)c1 | 9.38% | –
CC(C)c1ccccc1OCCn1c(=S)[nH]c2ccccc21 | -10.6% | –
Fc1ccc2c(c1)[nH]c(=S)n2CCOc1ccccc1 | – | inactive
Fc1cccc2c1[nH]c(=S)n2CCOc1ccccc1 | – | inactive
CC(C)c1ccccc1NCCn1c(=S)[nH]c2ccccc21 | 24.5% | –
S=c1[nH]c2ccccc2n1CCOc1ccc(Cl)cc1 | -23.8% | –
Cc1ccc(C)c(OCCn2c(=S)[nH]c3ccccc32)c1 | -10.8% | –
Cc1ccc(OCCn2cnc3ccccc32)c(C(C)C)c1 | 11.1% | –
Fc1ccc(OCCn2c(=S)[nH]c3ccccc32)cc1 | -9.83% | –
Cc1cccc2[nH]c(=S)n(CCOc3ccccc3)c12 | 8.58% | –
COc1ccc(OCCn2c(=S)[nH]c3ccccc32)cc1 | -10.1% | –
Cc1cccc(OCCn2c(=S)[nH]c3ccccc32)c1C | 20.7% | –
S=c1[nH]c2cccc(Cl)c2n1CCOc1ccccc1 | – | inactive
